High-throughput results (PubChem)
Most compounds without a hit are left out; they make up all but 6.8% or so of the library.
KB-V1 cytotox: qHTS assay for MDR1-selective chemotherapeutics: Primary screen using the drug-selected MDR subline cells KB-V1. KB-V1 MDR cells viability, CellTiter-Glo, 72 h. Potency, µM (doses to about 46.1 µM), usual class: cytotoxic. 400,000 tested, 3.4% active. AID 1347076, 2019; note: nearly all actives have a fitted effect of over 60% in size
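KB-V1 MDR subline cells in DMEM (phenol-red free, 10% FBS) exposed to compounds in qHTS concentration series for 72 h at 37 degrees C. Viability read by CellTiter-Glo luminescence; concentration-effect curves fitted after normalization and correction.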
PINK1 modulator: A Quantitative High throughput Screen to Identify Chemical Modulators of PINK1 Expression | 410,000 tested, 0.2% active | PINK1 immunofluorescence, high-content cytometry, 24 h | Potency, µM (series often up to 76.6 µM), most hits filed as activators; active = well fitted activation curve with a large enough effect; inconclusive = small, poorly fitted or top-dose-only effect; cell line not stated here; note: nearly all actives have a fitted effect of over 65% in size
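Decision-based qHTS: stable cells, 24 h exposure to five compound concentrations, CCCP as control. Fixed cells stained for PINK1 plus nuclear, mitochondrial and cell markers, cytometer read.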
SW480 rerep: A quantitative high throughput screen for small molecules that induce DNA re-replication in SW480 colon adenocarcinoma cells | SW480 DNA re-replication, Hoechst DNA content imaging, 48 h | Potency, µM (doses to about 46.1 µM), hits mostly activators | 340,000 tested, 1.8% active | AID 624297, 2012; note: nearly all actives have a fitted effect of over 55% in size
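Image-based read-out: total Hoechst fluorescence of nuclei (405 nm excitation, 500-530 nm emission), with hits raising the fraction of high-intensity nuclei. SW480 colon cells incubated 48 hr with compounds at 37 C.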
KB-3-1 cytotox: qHTS assay for MDR1-selective chemotherapeutics: Primary screen using the parental adenocarcinoma cell KB-3-1; KB-3-1 viability, CellTiter-Glo ATP luminescence, 72 h; Potency, µM (highest dose often 46.1 µM), most hits filed as cytotoxic; 400,000 tested, 1.4% active; note: nearly all actives have a fitted effect of over 60% in size
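Multi-concentration cytotoxicity screen in KB-3-1 cells grown in DMEM lacking phenol red with 10% FBS. After 72 h at 37 °C with compound, ATP-dependent luminescence was recorded.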
MCF10A rerep: A quantitative high throughput screen for small molecules that induce DNA re-replication in MCF 10a normal breast cells. MCF 10A DNA re-replication, Hoechst nuclear intensity, 48 h. Potency, µM (highest dose often 46.1 µM), usual class: activators. 350,000 tested, 2.9% active. AID 624296, 2012; note: nearly all actives have a fitted effect of over 50% in size
TSG101-PTAP inh: qHTS Assay for Iinhibitors of HIV-1 Budding by Blocking the Interaction of PTAP/TSG101. Tumor susceptibility gene 101 protein (Homo sapiens), Q99816. Fluorescence polarization, FITC-PTAP peptide / Tsg101 binding. Potency, µM (series often up to 115 µM), usual class: inhibitors. 340,000 tested, under 10 active; active = well fitted inhibition curve with a large enough effect in the main read-out, with a control signal flat, not every such curve was filed as active; inconclusive = small, poorly fitted or top-dose-only effect, or effect the other way, or a change in a side signal; inactive = no such curve, though single readings can be large or run the other way
Target sequence (Q99816 whole entry, looked up): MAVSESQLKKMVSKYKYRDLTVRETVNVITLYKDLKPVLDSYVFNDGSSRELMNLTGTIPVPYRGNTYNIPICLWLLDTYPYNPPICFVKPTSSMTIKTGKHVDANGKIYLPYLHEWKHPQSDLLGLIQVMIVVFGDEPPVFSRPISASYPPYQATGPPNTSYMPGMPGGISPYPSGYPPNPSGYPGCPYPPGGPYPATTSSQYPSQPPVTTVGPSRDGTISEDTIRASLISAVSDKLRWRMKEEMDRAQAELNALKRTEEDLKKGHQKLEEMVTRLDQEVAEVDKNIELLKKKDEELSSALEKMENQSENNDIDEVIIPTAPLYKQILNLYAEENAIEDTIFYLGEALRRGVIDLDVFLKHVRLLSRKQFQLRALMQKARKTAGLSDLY
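FP read-out: FITC-PTAP peptide, 50 nM final, binding Tsg101 binding domain, 10 uM final; 20 min, r.t.; 10 mM HEPES pH 7.5, 0.15 M NaCl, 0.01% Tween 20, 3 mM EDTA, 0.1 mM TCEP.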
A number is an active result; 0 = inactive; ? = inconclusive; - = not tested or not shown; [ ] = dose if it differs, or a comment. Unless noted, calls come from the whole dose curve; as a rule, active = well fitted curve in the direction sought with a large enough effect; inconclusive = small, poorly fitted or top-dose-only effect, or another doubt; inactive = no such curve, though single readings can be large; an effect the other way counts as inactive or inconclusive.

SMILES	KB-V1 cytotox	PINK1 modulator	SW480 rerep	KB-3-1 cytotox	MCF10A rerep	TSG101-PTAP inh
CN(C)S(=O)(=O)N1CCC(Oc2ccc(C(=O)N3CCCCCC3)cc2)CC1	?	0	-	0	-	-
COc1ccc(C)cc1NC(=O)c1ccc(S(=O)(=O)N2CCOCC2)cc1	16µM	0	0	0	0	0
Cc1cc2c(c(-c3ccc(Cl)cc3)c1)OC(CNC(=O)Cc1c(C)noc1C)C2 (stereo not given)	-	0	-	-	-	-
COc1ccc(-c2nnnn2-c2ccccc2OC)cc1	13µM	0	?	?	?	0
O=S(=O)(NCC(c1ccco1)N1CCN(c2ccc(F)cc2)CC1)c1ccc(F)cc1 (stereo not given)	15µM	0	0	0	0	0
N=C1C(c2ccccc2)=C(O)CN1c1ccc2c(c1)OCO2	0	-	0	0	16µM	0
CCCCN1/C(=C/c2ccc3ccccc3[n+]2CC)Sc2ccccc21	0	11µM	0	0	0	0
c1ccc(-n2c(SCC3CCCCO3)nnc2-c2cccs2)cc1 (stereo not given)	?	-	0	0	0	0
Cc1cn(C)c(CC(=O)Nc2cccc(C#N)c2)c1C(=O)O	?	0	-	0	-	-
Cc1cc(C)c(S(=O)(=O)NCC(c2ccco2)N2CCOCC2)c(C)c1 (stereo not given)	0	0	-	0	-	-
N#C/C(=C\c1ccc(C(=O)O)cc1)c1ccccn1	0	0	0	0	0	0
COc1cccc(-c2nc(N3CCCC3)c3ccccc3n2)c1O	0	0	0	0	?	0
Cc1c(Cl)ccc2c1NC(=O)[C@]21N[C@@H](Cc2ccccc2)[C@H]2C(=O)N(c3ccc(F)cc3)C(=O)[C@H]21	9.2µM	0	0	?	0	0
CCn1cc(C(=O)NCc2ccco2)c(=O)c2cc(S(=O)(=O)N3CCC(C)CC3)ccc21	5.8µM	0	0	?	0	0
CC(C)CC(NS(=O)(=O)c1ccccc1)C(=O)O (stereo not given)	0	0	0	0	0[0.0737 µM]	0
CCc1c(C)[nH]n(-c2nc(-c3cccc([N+](=O)[O-])c3)cs2)c1=O	16µM	0	0	?	0	0
Cc1c(C(=O)N2CCCCC2)sc2ncnc(NCCc3ccccn3)c12	-	0	-	-	-	-
COc1ccc(NC(=O)C2CC(c3ccc(OC)c(OC)c3)=NO2)cc1OC (stereo not given)	0	0	0	0	0	0
Cc1ccc(CSc2nc(=O)c3c(C)cc(C)nc3n2C2CC2)cc1	0	0	-	0	-	-
CC(C)(C)c1cc(NC(=O)CCSc2nnc3ccccn23)cc(C(C)(C)C)c1	3.66µM	0	?	0	0	0
N#Cc1nc(-c2ccc(OCc3ccc(Cl)cc3)cc2)oc1N1CCCCC1	0	0	-	0	-	-
NNc1nc(-c2ccccc2)cc(-c2ccccc2O)n1	5.17µM	0	?	?	?	0
Cc1ccccc1CS(=O)(=O)c1cnc2ccccc2n1	?	0	?	0	18µM	0
CCOC(=O)/C=c1/s/c(=C/c2ccc3cc(OC)ccc3c2)c(=O)n1CC(=O)NCC1CCCO1 (stereo not given)	0	0	3.66µM	?	?	?
CC(C)NC(=O)Cn1ccc2cc(S(=O)(=O)N3CCCCCC3)ccc21	0	0	-	0	-	-
SMILES	KB-V1 cytotox	PINK1 modulator	SW480 rerep	KB-3-1 cytotox	MCF10A rerep	TSG101-PTAP inh
CCOc1cccc(C(=O)Nc2ccc3oc(-c4ccncc4)nc3c2)c1	0	0	-	0	-	-
Cc1cc(C)cc(NC(=O)N2CCC(C(=O)c3ccc(F)cc3)CC2)c1	?	0	0	0	0	0
Cn1c(=O)c2c(nc(Br)n2Cc2ccccc2Cl)n(C)c1=O	0	0	0	0	0	0
COc1ccc2nc(NC(=O)c3ccc(S(=O)(=O)N4CCC(C)CC4)cc3)sc2c1	0	0	-	0	-	-
O=C(CCCl)Nc1nc2c(s1)CCc1ccccc1-2	0	0	?	?	18µM	0
Cc1ccc(CNC(=O)CO/N=C/c2ccc(C(C)(C)C)cc2)cc1	0	0	0	0	?	0
